Test results published in PubChem BioAssay (NCI).
Compounds without any hit were thinned out: in the full panel of roughly 79,000, 15% have a hit. No stated cut-off is given here; in the data, active means growth inhibition above about 70%; inactive means the rest.

Assays:
[1] = NCI Yeast Anticancer Drug Screen. Data for the rad50 strain (AID 155);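 further: 0% = growth of vehicle-only cultures of the same strain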; conditions: S. cerevisiae rad50 strain growth inhibition, stronger effect = higher value; at 50.0 µM unless noted
How it was run: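 Inhibition values express reduced yeast growth in compound-treated cultures relative to vehicle-treated controls.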

[2] = NCI Yeast Anticancer Drug Screen. Data for the mec2-1 strain (AID 157); conditions: S. cerevisiae mec2-1 strain, stronger effect = higher value; at 50.0 µM unless noted
How it was run: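 Using mec2-1 yeast: add compound, measure growth, express inhibition versus vehicle-treated cultures.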

[3] = NCI Yeast Anticancer Drug Screen. Data for the sgs1 mgt1 strain (AID 161);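 further: 0% = growth of cultures given vehicle only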; conditions: S. cerevisiae sgs1 mgt1 strain, stronger effect = higher value; at 50.0 µM unless noted
How it was run: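 Growth of a repair-deficient yeast mutant was monitored after compound treatment and expressed as inhibition relative to vehicle-treated cultures.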

[4] = NCI Yeast Anticancer Drug Screen. Data for the cln2 rad14 strain (AID 165);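 further: 0% = growth equal to vehicle treated cultures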; conditions: S. cerevisiae cln2 rad14 strain, stronger effect = higher value; at 50.0 µM unless noted
How it was run: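 Yeast strain cln2 rad14, bearing defects in cell cycle control and DNA repair, serves as the test system; values reflect growth inhibition compared with vehicle.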

[5] = NCI Yeast Anticancer Drug Screen. Data for the bub3 strain (AID 167); conditions: S. cerevisiae bub3 mutant strain, stronger effect = higher value; at 50.0 µM unless noted
How it was run: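 Steps: expose the mutant yeast strain to compound; grow alongside vehicle-treated cultures; measure growth; express inhibition against the vehicle cultures.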

[6] = NCI Yeast Anticancer Drug Screen. Data for the mlh1 rad18 strain (AID 175); conditions: S. cerevisiae mlh1 rad18 strain growth inhibition, stronger effect = higher value; at 50.0 µM unless noted
How it was run: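 Steps: expose repair-defective yeast to compound; measure growth; express inhibition against vehicle-treated controls.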

Measured: growth inhibition

Cc1ccc(Nc2nc(-c3ccc(-c4ccc([N+](=O)[O-])cc4)o3)cs2)cc1
inactive: [1] 20.5% | [2] 19.5% | [3] 31.8% | [4] 31.5% | [5] 28.7% | [6] 44%

Cc1ccc(OCC(=O)O)c(Cl)c1
inactive: [1] -1.9% | [2] -1.9% | [3] 0.65% | [4] -22.4% | [5] 17.4% | [6] 2.3%

CC1(C)SCc2nc3ccccc3n21
inactive: [1] -9.75% | [2] -34.9% | [3] 12.2% | [4] 21.9% | [5] 19.1% | [6] 6.3%

COC(=O)C1CCOC(C)N1C(=O)OC(C)(C)C (stereo not given)
inactive: [1] 2.9% | [2] 0.75% | [3] 6.4% | [4] 11% | [5] 13.2% | [6] -34.5%

CC1CC[N+](C)(CC(=O)c2ccc(-c3ccc(C(=O)C[N+]4(C)CCC(C)CC4)cc3)cc2)CC1 (stereo not given)
inactive: [1] -8.2% | [2] 1.4% | [3] -12.7% | [4] 22.9% | [5] -3.15% | [6] -10.2%
